Test results published in PubChem BioAssay (Tox21).
Values joined by “and” are separate entries in the source; they are usually repeats but may differ in a detail not shown here. Equal values may be shown once. Records with an inconclusive call do not appear. Some structures have more than one record in an assay (separate samples or runs), and their calls can disagree. Active and inactive are the calls of the source. Unless noted, calls come from the whole dose curve; as a rule, active = well fitted curve in the direction sought with a large enough effect in the repeat runs; inconclusive = weak or mixed curves; inactive = no such curve, though single readings can be large; an effect the other way counts as inactive or inconclusive.

What was measured:
[1] = qHTS assay for small molecules that induce genotoxicity in human embryonic kidney cells expressing luciferase-tagged ATAD5 (AID 651632); note: nearly all actives have a fitted effect of over 15% in size
In short: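 DMSO vehicle served as the control. HEK293T reporter cells, 16 hr at 37C, then 30 min Amplite at room temperature; ATAD5 induction is measured as luciferase activity.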

[2] = qHTS assay for small molecule agonists of the p53 signaling pathway - cell viability (AID 651633; calls by dose curve; note: nearly all actives have a fitted effect of over 30% in size; note: potency is the fitted concentration of half-maximal effect)
In short: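 p53RE-bla cells, seeded at 4,000 per well and rested 5 h at 37 C/5% CO2, received compounds in DMSO for 16 h at 37 C. CellTiter-Glo was then added, and luminescence was read after 30 min at room temperature to gauge cytotoxicity.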

[3] = qHTS assay for small molecule disruptors of the mitochondrial membrane potential - cell viability (AID 720634; calls by dose curve; note: nearly all actives have a fitted effect of over 20% in size; note: potency is the fitted concentration of half-maximal effect)
In short: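 Viability of HepG2 cells is scored from ATP content by luminescence; cells are exposed to compound for 1 hr at 37 C and 5% CO2, then dosed with m-MPI dye before the CellTiter-Glo reagent.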

[4] = qHTS assay to test for compound auto fluorescence at 590 nm (red) in HepG2 cells (AID 720674)
In short: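 Intrinsic compound fluorescence in the red window (Ex/Em 540/590 nm) is measured in attached HepG2 cells exposed for 1 hr, DMSO vehicle as baseline, benchmarked to Rose Bengal sodium.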

[5] = qHTS assay to test for compound auto fluorescence at 535 nm (green) in HepG2 cells (AID 720675)
[6] = qHTS assay to test for compound auto fluorescence at 460 nm (blue) in HEK293 cells (AID 720678)
In short: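 Blue-channel (Ex/Em 405/460 nm) intensity measured in HEK293 cultures after overnight compound exposure at 37C; signal expressed relative to triamterene. Cells plated 2,000 per well in 10% dialyzed FBS medium and allowed 4-5 hr to attach.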

[7] = qHTS assay to test for compound auto fluorescence at 590 nm (red) in HEK293 cells (AID 720679)
In short: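 Red-channel autofluorescence (Ex/Em 540/590 nm; Rose Bengal sodium reference) was measured after overnight 37C, 5% CO2 exposure of attached HEK293 cells, 2,000 per well in medium with 10% dialyzed FBS.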

[8] = qHTS assay to test for compound auto fluorescence at 535 nm (green) in HEK293 cells (AID 720680)
[9] = qHTS assay to test for compound auto fluorescence at 460 nm (blue) in HEK293 cell free culture (AID 720681)
In short: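 Test compounds were pinned into cell-free culture medium (DMEM with 10% FBS) and fluorescence was read directly at Ex/Em 405/460 nm. Signals were expressed as fluorescence equivalents of triamterene, with DMSO vehicle as control.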

[10] = qHTS assay to test for compound auto fluorescence at 535 nm (green) in HEK293 cell free culture (AID 720682)
In short: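 Fluorescein serves as the green reference fluorophore; each compound's intrinsic emission at 535 nm (excitation 485 nm) is reported as an equivalent amount of that dye, measured in serum-containing DMEM without cells.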

[11] = qHTS assay to test for compound auto fluorescence at 590 nm (red) in HEK293 cell free culture (AID 720683)
In short: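 Tox21 10K library compounds were pinned into cell-free DMEM with 10% FBS and fluorescence was read at excitation 540 nm. Activity is expressed as Rose Bengal sodium equivalency.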

[12] = qHTS assay to test for compound auto fluorescence at 590 nm (red) in HepG2 cell free culture (AID 720684)
In short: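 Ex 540 / Em 590 nm read of compound in cell-free MEM (10% FBS). Rose Bengal sodium reference.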

[13] = qHTS assay to test for compound auto fluorescence at 460 nm (blue) in HepG2 cell free culture (AID 720685)
In short: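 Cell-free plates of MEM plus 10% FBS received 23 nL compound or DMSO vehicle; blue-channel (405/460 nm) intensity scored against triamterene as reference fluorophore.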

[14] = qHTS assay to test for compound auto fluorescence at 535 nm (green) in HepG2 cell free culture (AID 720686)
[15] = qHTS assay to test for compound auto fluorescence at 460 nm (blue) in HepG2 cells (AID 720687)
In short: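 Cells (2,000/well in MEM with 10% FBS) attached overnight at 37 C, then were exposed to compound or DMSO for 1 hr at 37 C, 5% CO2. Fluorescence read at Ex/Em 405/460 nm, expressed as triamterene-equivalent signal.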

[16] = target: Glucocorticoid receptor (Homo sapiens) (UniProt P04150); assay: qHTS assay to identify small molecule antagonists of the glucocorticoid receptor (GR) signaling pathway (AID 720692; active = well fitted inhibition curve with a large enough effect in the signal ratio in the repeat runs, not every such curve was filed as active; the % refers to the signal ratio; note: potency is the fitted concentration of half-maximal effect)
In short: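 In a 1536-well cell format, compounds were added 4 h after seeding GR-bla HeLa cells, together with dexamethasone at 5 nM final; reporter activity was measured by FRET-substrate fluorescence following 18 h at 37 C.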

[17] = qHTS assay for small molecules that induce genotoxicity in human embryonic kidney cells expressing luciferase-tagged ATAD5 - cell viability (AID 651634; calls by dose curve; note: nearly all actives have a fitted effect of over 25% in size)
In short: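 Here HEK293T cells with the ATAD5 luciferase reporter are incubated with test compounds for 15.5 hr, and cytotoxicity is then gauged by measuring protease activity in live cells using fluorescence.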

[18] = target: Glucocorticoid receptor (Homo sapiens) (UniProt P04150); assay: qHTS assay to identify small molecule agonists of the glucocorticoid receptor (GR) signaling pathway (AID 720691; active = well fitted activation curve with a large enough effect in the signal ratio in the repeat runs, not every such curve was filed as active; the % refers to the signal ratio)
In short: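 Compounds in DMSO, alongside positive controls, were added to GR-bla HeLa reporter cells and incubated 18 h at 37 C; GRE-driven beta-lactamase was detected by fluorescence after 2 h with FRET substrate at room temperature.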

[19] = qHTS assay for small molecule agonists of the p53 signaling pathway (AID 651631; calls by dose curve; note: nearly all actives have a fitted effect of over 15% in size; note: potency is the fitted concentration of half-maximal effect)
In short: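 Read-out is beta-lactamase FRET fluorescence measured 2 h after substrate addition at room temperature, in HCT-116 cells with a p53 response element-driven reporter exposed to compounds for 16 h at 37 °C.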

[20] = qHTS assay for small molecule disruptors of the mitochondrial membrane potential (AID 720635); note: potency is the fitted concentration of half-maximal effect
In short: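 HepG2 cells (2,000/well) attached overnight at 37C, then took compound for 1 hr at 37C, 5% CO2. Mito-MPS dye was added for 30 min; fluorescence was read at 490/535 nm (monomers) and 540/590 nm (aggregates).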

Measured: Potency

Sequence of Glucocorticoid receptor (Homo sapiens) (P04150 whole entry, looked up): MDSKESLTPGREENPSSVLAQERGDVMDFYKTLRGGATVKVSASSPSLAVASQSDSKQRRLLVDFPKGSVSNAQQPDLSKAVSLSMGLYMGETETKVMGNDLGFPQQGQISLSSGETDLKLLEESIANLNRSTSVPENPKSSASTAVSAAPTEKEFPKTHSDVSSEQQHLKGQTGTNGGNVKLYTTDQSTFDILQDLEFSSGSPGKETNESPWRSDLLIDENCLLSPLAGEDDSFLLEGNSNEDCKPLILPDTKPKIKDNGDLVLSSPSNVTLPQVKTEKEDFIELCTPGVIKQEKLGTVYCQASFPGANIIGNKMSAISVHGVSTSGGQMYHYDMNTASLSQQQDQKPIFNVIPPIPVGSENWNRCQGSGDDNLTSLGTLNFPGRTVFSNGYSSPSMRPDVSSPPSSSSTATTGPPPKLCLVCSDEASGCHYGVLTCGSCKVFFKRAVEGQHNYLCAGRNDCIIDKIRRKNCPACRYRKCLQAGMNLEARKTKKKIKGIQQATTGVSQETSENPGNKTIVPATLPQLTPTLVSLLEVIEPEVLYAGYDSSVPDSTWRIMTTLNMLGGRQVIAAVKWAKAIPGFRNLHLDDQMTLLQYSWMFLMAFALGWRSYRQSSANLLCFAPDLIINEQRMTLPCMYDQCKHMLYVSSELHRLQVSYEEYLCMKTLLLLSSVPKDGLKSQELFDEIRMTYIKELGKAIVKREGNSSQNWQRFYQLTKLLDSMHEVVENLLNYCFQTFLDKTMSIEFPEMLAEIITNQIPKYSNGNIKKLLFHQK

COCc1cnc(C2=NC(C)(C(C)C)C(=O)N2)c(C(=O)O)c1 (stereo unspecified)
not listed: [17] | [18] | [19] | [20]
inactive: all other assays above

CC(C)(C)CC(C)(C)c1ccc(O)cc1
active: [2] 29.8 µM and 30.6 µM | [3] 23.7 µM and 17.2 µM
not listed: [16] | [17] | [18] | [19] | [20]
inactive: all other assays above

Cc1cccc(C)c1NC1=NCCCS1
not listed: [16] | [18] | [19] | [20]
inactive: all other assays above

CC(C)c1ccc(NC(=O)N(C)C)cc1
not listed: [15] | [19] | [20]
inactive: all other assays above

CCOC(=O)NC(O)C(Cl)(Cl)Cl (stereo unspecified)
not listed: [15] | [16] | [18] | [19] | [20]
inactive: all other assays above

C=CC(C)(CCC=C(C)C)OC(=O)c1ccccc1N (stereo unspecified)
not listed: [1] | [2] | [6] | [8] | [15] | [16] | [17] | [20]
inactive: all other assays above

Cc1nc(N(C)C)nc(OC(=O)N(C)C)c1C
not listed: [15] | [17] | [19]
inactive: all other assays above

CCC1CCC(=O)O1 (stereo unspecified)
not listed: [8] | [18] | [19]
inactive: all other assays above

CCOP(=O)(SC(C)CC)N1CCSC1=O (stereo unspecified)
not listed: [9] | [16] | [18] | [19]
inactive: all other assays above

C#C[C@]1(O)CC[C@H]2[C@@H]3CCC4=CC(=O)CCC4=C3C=C[C@@]21CC
active: [16] 379 nM
not listed: [1] | [2] | [3] | [6] | [9] | [15] | [18] | [20]
inactive: all other assays above

Clc1ccccc1
not listed: [6] | [8] | [15] | [17] | [19]
inactive: all other assays above

CCc1ccccc1N
not listed: [6] | [16] | [19] | [20]
inactive: all other assays above

CCCCCCCCCCCC[N+](C)(C)CCOc1ccccc1
active: [2] 29.8 µM and 21.7 µM | [20] 26.6 µM and 30.6 µM
inactive and 68.6 µM (active): [3]
not listed: [15] | [16] | [17] | [18] | [19]
inactive: all other assays above

O=C(N[C@H]1CN2CCC1CC2)c1ccc2c(c1)OCCO2
not listed: [19]
inactive: all other assays above

CCC(C)(C)c1ccc(O)c(C(C)(C)CC)c1
active: [2] 21.4 µM and 27.3 µM | [3] 6.04 µM
not listed: [9] | [16] | [17] | [18] | [19] | [20]
inactive: all other assays above

CN(C1CCCCC1)C1CCCCC1
not listed: [8] | [18] | [19]
inactive: all other assays above

CC(C)(C)c1ccc(CCOc2ncnc3ccccc23)cc1
not listed: [16] | [18] | [19]
inactive: all other assays above

c1ccc2sc(SNC3CCCCC3)nc2c1
active: [20] 67.8 µM and 54.5 µM
not listed: [15] | [19]
inactive: all other assays above

C[N+]1(CCC(C(N)=O)(c2ccccc2)c2ccccc2)CCCCC1
not listed: [8] | [9] | [17] | [19]
inactive: all other assays above

C=CC(=O)OCC
not listed: [9] | [15] | [17] | [19] | [20]
inactive: all other assays above

O=C(N/N=C/c1ccc([N+](=O)[O-])o1)c1cc([N+](=O)[O-])cc([N+](=O)[O-])c1O
active: [2] 26.6 µM
not listed: [17] | [19] | [20]
inactive: all other assays above

CCOP(=O)(O)C(N)=O
active: [20] 3.44 µM
not listed: [19]
inactive: all other assays above

O=C(Cc1ccccc1)c1ccccc1
not listed: [9] | [15] | [17] | [18] | [19] | [20]
inactive: all other assays above

CCC1(CC)C(=O)NC(=O)NC1=O
not listed: [6] | [15] | [19] | [20]
inactive: all other assays above

NNCCO
not listed: [3] | [8] | [9] | [16] | [18] | [19] | [20]
inactive: all other assays above

CON(C)C(=O)Nc1ccc(Cl)cc1
not listed: [16] | [19] | [20]
inactive: all other assays above

CCc1cnc(C2=NC(C)(C(C)C)C(=O)N2)c(C(=O)O)c1 (stereo unspecified)
not listed: [15] | [18] | [19] | [20]
inactive: all other assays above

O=[N+]([O-])/C=C/c1ccccc1
active: [19] 2.47 µM and 2.43 µM | [16] 15.7 µM and 17.4 µM
62.1 µM (active) and inactive: [3]
not listed: [1] | [2] | [17] | [18] | [20]
inactive: all other assays above

O=C1NC(=O)C(=O)C(=O)N1
not listed: [16] | [18] | [19] | [20]
inactive: all other assays above

ClCc1ccccc1Cl
not listed: [19] | [20]
inactive: all other assays above
